Compound activity deposited in PubChem by National Center for Advancing Translational Sciences (NCATS).
Sampled rows, rich in hits. Any-hit rate of the full collection: about 4.8%.
ATXN2 expr inh – Primary qHTS for Inhibitors of ATXN expression | HEK-293 ATXN2-luciferase reporter, luminescence, 24 h | Potency, µM (titrated, usually from 57 µM), actives largely listed as inhibitors | 0.72% of 360,000 active | AID 1745845, 2022; further: nearly all actives have a fitted effect of over 55% in size
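ATXN2-luciferase reporter cells (luciferase flanked by upstream and downstream ATXN2 gene portions) were treated 24 h at 37 °C with compounds at up to 57 uM. SteadyGlo luminescence gave expression; GF-AFC fluorescence gave viability.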
DRD3 agonist – qHTS of D3 Dopamine Receptor Agonist: qHTS; 0.58% of 410,000 active; AID 652048, 2013; D3R DiscoveRx beta-arrestin cells, luminescence, 90 min; D(3) dopamine receptor (Homo sapiens), P35462; max activation, %; in the data active means max activation above about 30%
Target sequence (P35462 whole entry, looked up): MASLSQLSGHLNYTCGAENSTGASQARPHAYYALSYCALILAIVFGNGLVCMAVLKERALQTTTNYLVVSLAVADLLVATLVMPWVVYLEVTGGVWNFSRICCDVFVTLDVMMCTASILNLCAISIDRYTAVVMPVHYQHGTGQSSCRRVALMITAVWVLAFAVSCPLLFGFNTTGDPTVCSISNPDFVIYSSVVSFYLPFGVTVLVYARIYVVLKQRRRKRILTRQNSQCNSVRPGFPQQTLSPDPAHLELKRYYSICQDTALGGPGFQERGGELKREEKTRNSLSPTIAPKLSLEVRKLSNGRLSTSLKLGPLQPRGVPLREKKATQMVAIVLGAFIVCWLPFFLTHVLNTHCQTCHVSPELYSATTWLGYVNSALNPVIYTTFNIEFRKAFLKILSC
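Agonist-mode cell screen: cells plated at 1500/well and incubated overnight at 37 °C, then exposed to library compounds for 90 min at 37 °C. Detection reagent was added for 30–60 min at room temperature, and luminescence was read.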
ATXN viability – Viability Counterscreen for Primary qHTS for Inhibitors of ATXN expression. S2 cells (HEK-293 line with an ATXN2-luciferase reporter) viability, CellTiter-Fluor protease fluorescence, 24 h. Potency, µM (titrated, usually from 56.7 µM), usual class: cytotoxic. 0.49% of 400,000 active; further: nearly all actives have a fitted effect of over 40% in size
HepG2 viability – qHTS for Inhibitors of TGF-b: Cytotox Counterscreen. HepG2 CAGA-GFP viability, ATP luminescence, 18 h. Potency, µM (titrated, usually from 46.1 µM), usual class: cytotoxic. 0.76% of 410,000 active
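CellTiter-Glo luminescence gave cytotoxicity after 18 hours at 37 degrees C. The cells were HepG2 CAGA-GFP in 1% FBS DMEM, stimulated with 500 pg/mL TGF-beta after compound addition. %Activity was normalised to no-cell wells (complete cell-killing) and DMSO (no toxicity), and curves were fitted and classified.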
D3 antag – qHTS of D3 Dopamine Receptor Antagonist: qHTS. D(3) dopamine receptor (Homo sapiens), P35462. D3R cells, DiscoveRx beta-arrestin luminescence, antagonist mode; stronger effect = lower value. max response, negative = inhibition, %. 2.5% of 360,000 active. AID 652054, 2013; in the data active means max response below about -50%; inconclusive means no clear call, values can overlap the other calls
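Cells plated overnight at 1500 cells/well, then exposed to library compounds with dopamine controls for 90 minutes at 37 degrees C. DiscoveRx reagent added for 30–60 minutes at room temperature; luminescence read, quantitative HTS format.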
TGFb inhibitor – qHTS for Inhibitors of TGF-b. HepG2 CAGA-GFP TGF-b/SMAD3 reporter, GFP fluorescence, 18 h; TGF-beta stimulated, 500 pg/mL final. 1.2% of 410,000 active. AID 588855, 2011. Potency, µM (highest dose often 46.1 µM), actives largely listed as inhibitors; further: nearly all actives have a fitted effect of over 65% in size
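Read-out: total well GFP (ex488/em500-530) summed from mean per-cell fluorescence. Cells: HEPG2 CAGA-GFP, 1% FBS DMEM, 18 h at 37 degrees C with 500 pg/mL final TGF-beta. Unstimulated wells served as the full-inhibition control; stimulated DMSO wells = 0%.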
Each line names hits and unclear results; the compound was inactive in the other large screens; ! = not active in a repeat. Unless noted, the call rests on the fitted dose curve; in most records, active means well fitted curve in the direction sought with a large enough effect; inconclusive means small, poorly fitted or top-dose-only effect, or another doubt; inactive means no such curve, though single readings can be large; an effect the other way counts as inactive or inconclusive.

CCN1CCc2c(C#N)c(N3CCCCC3)nc(N3CCOCC3)c2C1	D3 antag -53
CCOc1ccccc1NC(=O)c1c(NCc2sccc2C)sc2c1CCCCC2	ATXN2 expr inh inconclusive, ATXN viability inconclusive, TGFb inhibitor inconclusive (no result: D3 antag)
O=S(=O)(CCNC1CC1)NC1CCCCC1	none
COc1cccc(NC(=O)c2ccc(-c3nc(COc4ccccc4)c(C)o3)cc2)c1	DRD3 agonist 62, TGFb inhibitor inconclusive (no result: ATXN2 expr inh, ATXN viability, D3 antag)
N#CC1=C(N)NC(=S)C(C(N)=O)C1c1ccc(Cl)cc1Cl (configuration not stated)	ATXN2 expr inh inconclusive, ATXN viability 24µM, HepG2 viability 7.1µM, D3 antag inconclusive, TGFb inhibitor inconclusive
CCCCC(CC)CNC(=O)CC(C)OC(=O)CCC(=O)O (configuration not stated)	none (no result: DRD3 agonist, HepG2 viability, D3 antag, TGFb inhibitor)
Cc1[nH]c(-c2ccc(F)cc2)cc1C(=O)N1CCN(c2ccc(Cl)cc2)CC1	ATXN2 expr inh 14µM, ATXN viability inconclusive, TGFb inhibitor inconclusive
CN(C(=O)CC(=O)Nc1ccc2nc3n(c(=O)c2c1)CCCCC3)c1ccccc1F	none (no result: D3 antag)
CCN(C[C@H]1N[C@@](C)(C(=O)OC)[C@H]2C(=O)N(Cc3ccccc3)C(=O)[C@@H]12)C(=O)C1CCCCC1	none
CCOc1ccc(CCNC(=O)COC(=O)c2ccc(OC(C)C)cc2)cc1OCC	D3 antag -53
Nc1ncn([C@@H]2O[C@H](CO)[C@@H](O)[C@@H]2O)c(=O)n1	ATXN2 expr inh 5.4µM (no result: DRD3 agonist, ATXN viability, HepG2 viability, D3 antag, TGFb inhibitor)
Cc1ccc(NC(=S)N(CCCN2CCN(C)CC2)Cc2cccs2)cc1C	none
CCCCOc1ccc(C(=O)NNC(=S)NC(=O)CC)cc1	ATXN2 expr inh 25µM, ATXN viability inconclusive, D3 antag inconclusive
CC(C)(C)C(=O)NC1=NN(c2c(Cl)cc(Cl)cc2Cl)C(=O)C1	D3 antag -59 (no result: ATXN2 expr inh)
COc1ccc(-c2nc(-c3cccc(C)c3)no2)cc1OC	DRD3 agonist 65
COc1ccc(N2C(=O)CC(Sc3ncn[nH]3)C2=O)c(OC)c1 (configuration not stated)	ATXN2 expr inh 22µM, TGFb inhibitor inconclusive (no result: ATXN viability)
C[C@@H](N)C(=O)N[C@H]1CCC2C3CC=C4C[C@@H](O)CC[C@]4(C)C3CC[C@@]21C (some centres not stated)	none
CCCCCc1ccc(OCCOCCn2c[n+](C)c3ccccc32)c(CCCCC)c1	ATXN viability 18µM, TGFb inhibitor inconclusive (no result: ATXN2 expr inh)
COc1ccc(S(=O)(=O)N2CCCCC2)cc1NC(=O)CN(C)C1CCCCC1	TGFb inhibitor inconclusive
COc1ccc(Cl)cc1NC(=O)CSc1nc2ccccc2nc1N1CCCCC1	none (no result: D3 antag)
O=C(Nc1nc(-c2ccccn2)cs1)c1ccccc1-n1cnnn1	ATXN2 expr inh 10µM, ATXN viability inconclusive, TGFb inhibitor inconclusive
Cc1[nH]n(-c2ccccc2)c(=O)c1C=Nc1cnc2ccccc2c1	none
COc1ccc(NC(=O)c2cc(S(=O)(=O)N3CCCCC3)ccc2C)cc1S(=O)(=O)N1CCOCC1	D3 antag -52
CC(=O)Nc1cc[n+](C(C)C(=O)c2ccccc2)cc1 (configuration not stated)	D3 antag inconclusive
O=C(/C=C\c1ccccc1)NC1CC(=O)N(c2ccccc2)C1 (configuration not stated)	DRD3 agonist 45 (no result: ATXN2 expr inh, ATXN viability, D3 antag)
Cc1cccc(N2CCN(C(=O)c3cccc(-n4c(C)nc5cccnc54)c3)CC2)c1C	none (no result: ATXN2 expr inh, ATXN viability, D3 antag)
CN(C)C/C=C(/c1ccc(Br)cc1)c1cccnc1	D3 antag -104.8
O=C(CSc1nc2c([nH]c3ccccc32)c(=O)n1-c1ccccc1)Nc1ccccc1C(F)(F)F	none (no result: ATXN2 expr inh, ATXN viability, D3 antag)
CC(C)CN1Cc2ccccc2Oc2cc(Br)ccc2S1(=O)=O	D3 antag -62
O=C(NCc1ccco1)c1ccc2c(c1)N(Cc1ccccc1F)C(=O)c1ccccc1S2=O (configuration not stated)	none (no result: D3 antag)
Cc1cc(C)n(/N=C/c2cc(Cl)cc(Cl)c2O)c(=O)c1	D3 antag -77
O=C(CSc1nc2ccsc2c(=O)n1NC(=O)c1ccccc1)Nc1nccs1	D3 antag -59
C/C=C(/C)C(=O)OC1c2c(ccc3ccc(=O)oc23)OC(C)(C)C1OC(=O)/C(C)=C\C (configuration not stated)	ATXN2 expr inh inconclusive, ATXN viability inconclusive, TGFb inhibitor 11.2µM
C[C@H](CO)N1C[C@H](C)[C@@H](CN(C)S(=O)(=O)c2ccccc2)Oc2ccc(NS(=O)(=O)c3cn(C)cn3)cc2C1=O	none
Cc1cc(NC(=O)CCC(=O)N(CCC(C)C)C(C(=O)NCC2CCCO2)c2ccccc2C)no1 (configuration not stated)	DRD3 agonist 40.7, TGFb inhibitor inconclusive
CCN(CC)c1ccc(NC(=O)c2cccn2-c2nnc(N3CCCCC3)s2)c(C)c1	TGFb inhibitor inconclusive (no result: ATXN2 expr inh, ATXN viability, D3 antag)
CCC1Oc2ccc(C)cc2N(CC(=O)NCCCN2CCCC2)C1=O (configuration not stated)	D3 antag -68
C[C@H](NC(=O)c1sccc1OCc1ccc(Cl)cc1)c1ccccc1	ATXN2 expr inh 22µM (no result: DRD3 agonist, ATXN viability, HepG2 viability, D3 antag, TGFb inhibitor)
Cc1cc(NC(=O)CSc2nc3cc(Cl)ccc3o2)no1	none
O=[N+]([O-])c1cc(Br)c(Nc2ccccc2)c([N+](=O)[O-])c1	ATXN viability 13µM, D3 antag inconclusive, TGFb inhibitor 18µM (no result: ATXN2 expr inh)
CCCOc1ccc(C(=O)NNC(=S)NC(=O)c2ccccc2)cc1	none (no result: ATXN2 expr inh)
C=CC(C)(C)c1c2occc2c(O)c2ccc(=O)oc12	ATXN viability inconclusive, TGFb inhibitor inconclusive
C[C@H](CO)N1C[C@H](C)[C@@H](CN(C)C(=O)NC2CCCCC2)Oc2c(NS(=O)(=O)c3ccccc3)cccc2C1=O	none
CC1(COc2ccc3c(c2)ncn3-c2ccc3cccc(N4CCC(N)CC4)c3n2)COC1	ATXN2 expr inh 12µM (no result: DRD3 agonist, ATXN viability, HepG2 viability, D3 antag, TGFb inhibitor)
CCc1ccccc1NC(=O)c1ncoc1-c1ccco1	none (no result: D3 antag)
CC(=O)Nc1ccc(-c2ccnc3c2CC(C)(C(=O)Nc2ccc(C(C)C)cc2)O3)cc1 (configuration not stated)	ATXN2 expr inh inconclusive, ATXN viability inconclusive, TGFb inhibitor inconclusive
